# Tau FP inhib: qHTS for Inhibitors of Tau Fibril Formation, Fluorescence Polarization; K18 P301L tau heparin fibrillization, Alexa594 FP, 6 h; Potency, µM (top dose mostly 57.7 µM), for the others: at the highest dose activity, negative = inhibition, usual class: inhibitors; 0.39% of 280,000 active; AID 1468, 2008; note: potency is the fitted concentration of half-maximal effect; nearly all actives have a fitted effect of over 55% in size
# Target sequence (P10636 561-689 P618L limits assumed): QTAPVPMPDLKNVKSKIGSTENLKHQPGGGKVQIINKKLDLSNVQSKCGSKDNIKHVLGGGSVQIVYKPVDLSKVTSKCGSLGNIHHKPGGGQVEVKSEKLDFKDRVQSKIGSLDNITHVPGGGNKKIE
#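 Recombinant K18 P301L […], labeled with Alexa 594 at 0.24 uM over 15 uM unlabeled; heparin inducer 20 uM final; 37 C, 6 hr; FP endpoint.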
# Coupling enz: qHTS Assay for Inhibitors of Fructose-1,6-bisphosphate Aldolase from Giardia Lamblia: Coupling assay counterscreen; coupling enzyme system counterscreen, AmpLite Red fluorescence; activity change, negative = inhibition, % at 58.2 µM, hits read low; 0.67% of 290,000 active; in the data active = activity change below about -30%
#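 Final compound at 57.5 uM, incubated 10 min at RT with coupling enzyme reagent (glyceraldehyde-3-phosphate), then 20 min with substrate and AmpLite Red detection. Fluorescence read at 525/598 nm; tests interference with the coupling assay, not aldolase inhibition.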
# Tau fibril ThT: qHTS for Inhibitors of Tau Fibril Formation, Thioflavin T Binding; recombinant tau K18 P301L, heparin-induced fibrillization, ThT fluorescence; Potency, µM (highest dose often 57.4 µM), for the others: at the highest dose activity, negative = inhibition, most hits filed as inhibitors; 2.1% of 270,000 active; note: potency is the fitted concentration of half-maximal effect; nearly all actives have a fitted effect of over 55% in size
#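 Aggregation was driven by heparin (20 uM final) acting on recombinant tau […] bearing P301L in 100 mM sodium acetate pH 7; fibrils were detected with Thioflavin T.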
# Tau fluor counter: Counterscreen qHTS for Inhibitors of Tau Fibril Formation, Fluorescence Polarization; tau K18 P301L (four-repeat tau fragment) Alexa594 fluorescence, heparin fibrillization; Potency, µM (doses to about 57.7 µM), for the others: top-dose activity change, negative = decrease; 0.93% of 280,000 active; AID 1463, 2008; note: potency is the fitted concentration of half-maximal effect; nearly all actives have a fitted effect of over 55% in size
#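 Human K18 P301L tau (15 uM unlabeled plus 0.24 uM Alexa 594-labeled, final) in 100 mM sodium acetate pH 7 was mixed with compound and 20 uM heparin and incubated 6 hr at 37 C.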
# Numbers without * were called inactive; ? = inconclusive; nt = not tested or not shown; [ ] = remark or other dose. Compounds with a hit are over-represented: about 2.7% of the library has one in this group of screens. Unless noted, calls come from the whole dose curve; as a rule, active = well fitted curve in the direction sought with a large enough effect; inconclusive = small, poorly fitted or top-dose-only effect, or another doubt; inactive = no such curve, though single readings can be large; an effect the other way counts as inactive or inconclusive. % is set by controls: 0 for no effect and ±100 for the full control effect.
SMILES,Tau FP inhib,Coupling enz,Tau fibril ThT,Tau fluor counter
COc1ccc(C(=O)/C=C/c2ccc(O)cc2)c(O)c1CC=C(C)C,?,0,25µM*,16µM*[quencher]
CC(C)c1c(O)c(-c2cc3c(c(C(C)C)c2O)CCC2C(C)(C)CCC[C@@]32C)cc2c1CCC1C(C)(C)CCC[C@@]21C (stereo partly drawn),-17%,13,-3%,-13%
CCOc1ccc(NS(=O)(=O)c2ccc3[nH]c4c(c3c2)CCCCC4)cc1,10%,nt,-6%,14µM*[quencher]
COC(=O)c1ccccc1NC(=O)CCC(=O)N1CC(C)Oc2ccc(C)cc21 (stereo not drawn),nt,-3,nt,nt
COc1cc(-c2cc(OC)c3c(C)oc(C)c3c(=O)c2)ccc1OC(=O)c1ccccc1Cl,0%,nt,?,-11%
CCc1ccc(Nc2ccc(C(=O)O)cc2[N+](=O)[O-])cc1,nt,7,nt,nt
C=CCNC1=C(Cl)C(=O)c2ccccc2C1=O,2%,-35*,1%,7%
COc1ccccc1NC(=O)C(C)N(C)Cc1ccc(Cl)s1 (stereo not drawn),nt,1,nt,nt
Cc1ccc(C)c(N2CCN(S(=O)(=O)c3cc(C(=O)Nc4ccc(Oc5ccccc5)cc4)ccc3F)CC2)c1,?,nt,10%,2%
O=C(O)Cc1ccc(N=Nc2c(O)c(C(=O)O)cc3ccccc23)cc1,?,-9,13µM*,-27%
CCOC(=O)c1c(NC(=O)COc2cccc(C)c2C)sc2c1CCC(CC)C2 (stereo not drawn),-11%,nt,-9%,-15%
Cc1ccccc1C(=O)Nc1cccc(C(=O)OCc2cc(=O)n3c(C)csc3n2)c1,1%,nt,-10%,-10%
Nc1c(-c2ccccc2)nc(Cl)nc1-c1ccccc1,1%,2,-9%,-8%
C=CCOC(=O)C1=C(C)NC(SCC(=O)Nc2nccs2)=C(C#N)C1c1cccs1 (stereo not drawn),-14%,-1,?,16µM*[quencher]
CCCn1c(=O)c2sccc2n2c(CCCC(=O)N3CCN(c4cccc(Cl)c4)CC3)nnc12,-3%,nt,-8%,-8%
Cc1ccc(-c2ccc(/C=C3\SC(N4CCOCC4)=NC3=O)o2)cc1,-5%,-5,13µM*,?
COc1cc(-c2nc3ccc(C)cn3c2Nc2ccc3c(c2)OCCO3)ccc1O,10%,2,?,16µM*[quencher]
Cc1ccc(Cn2cc3c(n2)-c2c(oc(C(=O)Nc4ccc(F)cc4F)c2C)CC3)cc1,-4%,nt,3%,-25%
Cc1cc(N/N=C/c2ccccc2)nc(NCc2ccccc2)n1,-5%,0,-12%,?
CC(C)[C@@H](CC(=O)N[C@@H]1CCNC[C@H]1C(=O)N[C@H](CC(=O)N[C@@H](CCC(=O)O)CC(=O)O)Cc1ccccc1)NC(=O)C[C@H](Cc1c[nH]c2ccccc12)NC(=O)[C@@H]1CCCC[C@H]1N,4%,3,-4%,-17%
CC(C)C[C@H](NC(=O)CNC(=O)[C@@H]1CCCN1C(=O)[C@H](CCCNC(=N)N)NC(=O)[C@H](CC(=O)O)NC(=O)[C@@H](NC(=O)[C@H](CC(N)=O)NC(=O)[C@@H](NC(=O)[C@H](CC(=O)O)NC(=O)CNC(=O)[C@@H](NC(=O)[C@@H](NC(=O)[C@H](C)NC(=O)[C@@H](N)CCC(N)=O)[C@@H](C)O)C(C)C)C(C)C)[C@@H](C)O)C(=O)N[C@@H](CC(C)C)C(=O)N[C@@H](CC(=O)O)C(=O)N[C@@H](CC(C)C)C(=O)N[C@@H](CCCCN)C(=O)O,nt,1,nt,nt
COCCNC(=O)Cn1cc(/C=N/NC(=O)c2ccc(Oc3ccc(O)cc3)cc2)c2ccccc21,16%,0,?,18µM*[quencher]
c1ccc2oc(C3=NNC(=NC4CC4)SC3)cc2c1,-7%,1,14µM*,-23%
Cc1cccc(OCC(=O)NCC2(N3CCN(C)CC3)CCCCC2)c1C,6%,nt,-3%,-14%
Cc1ccc(C2Nc3ccccc3-c3nc4ccccc4n32)o1 (stereo not drawn),?,-1,?,32µM*[quencher]
SMILES,Tau FP inhib,Coupling enz,Tau fibril ThT,Tau fluor counter
COc1ccc(C(=O)Nc2ccccc2)cc1S(=O)(=O)Nc1ccc(Br)cc1,?,nt,11%,-30%
C#CCOc1ccc(C2C(C(=O)OC)=C(C)NC3=C2C(=O)c2ccccc23)cc1OCC (stereo not drawn),-4%,nt,?,11µM*[quencher]
COc1ccc(C2=CSC3=C(C(=O)c4cccc(S(=O)(=O)N(C)C)c4)CCN23)cc1,?,3,25µM*,?
COC(=O)c1ccc(Nc2nc(-c3ccc(C)cc3)nc3ccccc23)cc1,3.5µM*,nt,-17%,?
Cc1ccc(NC(=O)CN2C(=O)S/C(=C/c3ccc(O)c([N+](=O)[O-])c3)C2=O)cc1C,?,7,7.9µM*,?
Cc1cc(/C=N/Nc2ccc([N+](=O)[O-])cn2)c(C)n1-c1ccc(C(=O)O)cc1,?,-7,4.5µM*,?
Cc1ccc(N=Cc2cccc(O)c2O)c(C)c1,8.9µM*,-28,3.2µM*,?
COc1ccc(OC)c(NC(=O)CN2C(=O)COc3ccc(S(=O)(=O)NC4CCCC4)cc32)c1,2%,nt,-5%,-11%
Nc1ccc2nc(-c3cc(Cl)c(N)c(Cl)c3)[nH]c2c1,14%,-1,14µM*,?
Cn1c(=O)c(C(=O)COC(=O)c2cc(C(F)(F)F)nc3c(C(F)(F)F)cccc23)c(N)n(Cc2ccccc2)c1=O,-2%,2,-10%,?
Cc1ccc2cc(C(c3nnnn3Cc3ccccc3)N3CCc4ccccc43)c(=O)[nH]c2c1 (stereo not drawn),-1%,-7,?,-26%
CN1C(=S)N(c2cccnc2)C(=O)/C1=C\c1ccc(C(C)(C)C)cc1,8%,-1,?,-1%
COc1cc(/C=C(\C#N)c2nc(-c3cc4ccccc4oc3=O)cs2)ccc1O,4%,2,3.5µM*,?
COc1ccc2[nH]c3c(N4CC(C)OC(C)C4)ncnc3c2c1 (stereo not drawn),9%,-2,-25%,-14%
N#C/C(=C\c1cc(O)c(O)c(O)c1)C(N)=O,-8%,-49*,?,-21%
Cn1c(=O)c2[nH]c(N=NNc3ccccc3F)nc2n(C)c1=O,?,-5,14µM*,?
O=C(O)c1cccc(NC2=C(Cl)C(=O)c3ccccc3C2=O)c1,25µM*,-19,2.8µM*,4µM*[quencher]
CCCCSc1nnc2c(n1)OC(C)N(C(C)=O)c1ccccc1-2 (stereo not drawn),2%,nt,12%,8%
Cc1ccc(NS(=O)(=O)c2ccc(NC(=O)c3cccc(NC(=O)C(C)C)c3)cc2)cc1,?,3,17%,?
CCOC(=O)C1=C(c2ccccc2)OC(N)=C(C#N)C1c1cccnc1 (stereo not drawn),-5%,-2,-6%,-2%
CCOc1ccc(NC(=O)CCc2nc3cccnc3n2-c2ccccc2)cc1,9%,nt,-17%,-16%
CCOc1cc(C2C(C(=O)OC)=C(C)NC3=C2C(=O)c2ccccc23)c(Br)cc1OC (stereo not drawn),0%,nt,?,16µM*[quencher]
CN(C)c1ccc(N=Nc2ccccc2C(=O)OCC(=O)NC2CCCC2)cc1,-3%,2,6.3µM*,?
Cc1cccc2cc(C#N)c(NCc3ccccc3)nc12,-8%,-44*,1%,-9%
CCOC(=O)CN1C(=O)S/C(=C/c2cccc([N+](=O)[O-])c2O)C1=O,4%,9,13µM*,-23%
CCCOc1ccc(C(=O)N/N=C/c2c[nH]c3ccc(Br)cc23)cc1,nt,-1,nt,nt
CCN(C(=O)c1cccn(Cc2ccccc2C)c1=O)c1ccccc1,-1%,nt,-7%,-10%
COCCCN=C(c1ccco1)n1c(=S)nc(-c2ccco2)n(CCCOC)c1=S,?,-33*,32µM*,-24%
Cc1ccc(F)c(NC(=O)Nc2ccc3snnc3c2)c1,?,nt,3%,?
CC(C)c1ccc(/C=C/C(=O)n2nnc3ccccc32)cc1,?,2,20µM*,-15%
